Bioassay records from PubChem BioAssay.
HT1080NT lethal = qHTS for induction of synthetic lethality in tumor cells producing 2HG: qHTS for the HT-1080-NT fibrosarcoma cell line | Potency, µM (highest dose often 46.1 µM), inactives show at the highest dose activity, negative = less viability, most hits filed as cytotoxic | AID 686970, 2013 | HT-1080-NT fibrosarcoma viability, CellTiter-Glo ATP luminescence, 48 h | actives 1.6% (n = 360,000);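 note: NT is the 2HG producing partner of a matched IDH1 knockdown line; potency is the fitted concentration of half-maximal effect; 0% = DMSO-treated cells and -100% = media-only wells without cells; nearly all actives have a fitted effect of over 55% in size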
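Viability of the 2HG-overproducing fibrosarcoma line after 48 hours of compound exposure at 37 degrees C was determined by luminescence with CellTiter-Glo, and concentration-effect curves were then fitted and categorized.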
TDP1 cell CPT = qHTS for Inhibitors of human tyrosyl-DNA phosphodiesterase 1 (TDP1): qHTS in cells in presence of CPT | chicken DT40 Tdp1-/-;hTDP1 cells + 20 nM CPT, ATP luminescence, 48 h | AID 686979, 2013 | actives 12% (n = 420,000) | Potency, µM (series often up to 46.2 µM), for inactives: top-dose activity change, negative = growth inhibition, actives largely listed as inhibitors; note: potency is the fitted concentration of half-maximal effect; nearly all actives have a fitted effect of over 55% in size
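Chicken DT40 Tdp1-/- cells stably complemented with human TDP1 were seeded at 400 cells/well in medium containing 20 nM camptothecin, exposed to pin-transferred compounds, and grown at 37 °C for at least 48 hr. Viability was read as ATP luminescence.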
HT1080 IDH1KD tx = qHTS for induction of synthetic lethality in tumor cells producing 2HG: qHTS for the HT-1080-IDH1KD cell line; HT-1080 IDH1 knockdown viability, ATP luminescence, 48 h; Potency, µM (doses to about 46.1 µM), without a hit: top-dose activity, negative = toxicity, hits mostly cytotoxic; actives 2% (n = 360,000); AID 686971, 2013;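 note: potency is the fitted concentration of half-maximal effect; 0% = DMSO wells and -100% = cell-free medium wells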
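Luminescent ATP read-out (CellTiter-Glo, 10 min at room temperature) after 48 h compound exposure at 37 °C gave viability of IDH1-knockdown HT-1080 cells. Activity was normalised to DMSO and cell-free wells, then fitted as concentration-response curves.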
IL-1B inflam inh = qHTS for Inhibitors of Inflammasome Signaling: IL-1-beta AlphaLISA Primary Screen; THP-1 LPS/ATP IL-1B secretion, AlphaLISA, 16 h; hits give low values; activity change, % at 57.5 µM; AID 743279, 2014; actives 4.7% (n = 360,000); in the data active = activity change below about -50%; inconclusive = mostly about -30% to -49%
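THP-1 cells pretreated 1 hr with compounds (up to 57.5 uM final), then stimulated with LPS (250 ng/mL final) plus ATP (1.25 mM final); secreted IL-1B measured by AlphaLISA after 16 hr, decreased signal indicating inhibition.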
DT40 TDP1 no CPT = qHTS for Inhibitors of human tyrosyl-DNA phosphodiesterase 1 (TDP1): qHTS in cells in absence of CPT. DT40 Tdp1-/- hTDP1 cells, no CPT, ATP luminescence, 48 h. Potency, µM (titrated, usually from 46.2 µM), for inactives: at the top dose activity change, negative = growth inhibition, actives largely listed as inhibitors. AID 686978, 2013. actives 15% (n = 420,000); note: potency is the fitted concentration of half-maximal effect; nearly all actives have a fitted effect of over 55% in size
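Compound effects on proliferation are scored in DT40 Tdp1-/-;hTDP1 cells in the absence of CPT. ATP levels (CellTiter-Glo luminescence) are recorded after a ≥48 hr, 37 °C incubation.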
Numbers without * were called inactive; i = inactive; ? = inconclusive; . = not tested or not shown; [ ] = dose if it differs, or a comment. Rows were chosen to be rich in hits. Some 19% of all compounds tested hit in one or more screens of this group. Unless noted, calls come from the whole dose curve; as a rule, active = well fitted curve in the direction sought with a large enough effect; inconclusive = small, poorly fitted or top-dose-only effect, or another doubt; inactive = no such curve, though single readings can be large; an effect the other way counts as inactive or inconclusive. Unless noted, % is set by controls: 0 for no effect and ±100 for the full control effect.

SMILES | HT1080NT lethal | TDP1 cell CPT | HT1080 IDH1KD tx | IL-1B inflam inh | DT40 TDP1 no CPT
O=S(=O)(c1ccc(Cl)cc1)N1CCOCC1 | . | 9% | . | . | -5%
CC(C)Oc1ccc(/C=N/NC(N)=S)cc1 | ? | -23% | 15µM* | 2 | ?
Cc1cccc(C)c1NC(=O)C(c1ccncc1)N1CCN(CCN(C)C)CC1 (stereo not drawn) | 7% | 11% | 14% | 0 | 14%
COc1ccc(CC(=O)N2CCc3cc(OC)c(OC)cc3C2COc2cc(C)cc(C)c2)cc1OC (stereo not drawn) | . | 18µM* | . | . | 18µM*
O=C(NC1CC(=O)N(c2ccc(F)cc2)C1)c1cc2ccccc2o1 (stereo not drawn) | . | -18% | . | . | -13%
CC(C)Oc1ccc(C(CCNCc2ccc(O)cc2)c2ccccc2)cc1 (stereo not drawn) | ? | 5.8µM* | ? | -91* | 4.1µM*
CC(C)c1ccc(C(O)P(=O)(OC2CCCCC2)OC2CCCCC2)cc1 (stereo not drawn) | ? | ? | ? | -92* | ?
COc1ccc(NC(=O)CSc2ccc3nnc(-c4ccccn4)n3n2)cc1 | -13% | -16% | -6% | 0 | -9%
COc1cccc(-c2nn(-c3ccccc3)cc2/C=C\C(=O)c2cccs2)c1 | 15% | -27% | 7% | -18 | -28%
COc1cccc(C(=O)Nc2cc(C)nn2-c2ccccc2)c1OC | -1% | ? | -15% | 1 | 23µM*
OC1(c2ccc(Cl)cc2)CCN(Cc2cn[nH]c2-c2ccccc2)CC1 | ? | 16µM* | ? | -53* | 15µM*
CCOC(=O)c1c(C)[nH]c(C)c1S(=O)(=O)N(C)CC(=O)N1CCN(c2ccc(Cl)cc2)CC1 | . | 15µM* | . | . | ?
O=C(CSc1ccccc1C(=O)N1CCN(c2ccccc2)CC1)N1CCCC1 | 1%[9.24 µM] | ? | 2% | 6 | -23%
CCC(CC)CN1C(N(C)C)=NC[C@@H]1CC(C)C | 1% | 16µM* | -1% | 3 | 18µM*
CCCOP(=O)(c1ccc(N(C)C)cc1)C(O)c1ccc(N(C)C)cc1 (stereo not drawn) | -22% | -1% | -4% | -14 | -18%
CCCCc1ccc(NC(=S)N2CCCC2)cc1 | -2% | 12µM* | -2% | -4 | 15µM*
O=C(Cc1ccccc1)NNC(=S)NC(=O)c1cccs1 | -27% | ? | ? | 69 | ?
CCCCNC(=O)c1nc(-c2cccnc2OC)oc1-c1ccc(Cl)cc1 | 17% | 16µM* | 17% | -3 | 23µM*
S=C(NCC1(c2ccccc2)CCCC1)Nc1ccccc1 | -8% | 21µM* | -9% | 9 | 12µM*
CN(C)c1ccc(C=c2c3cc(O)ccc3n3c2cc(-c2ccccc2)[n+]3C)cc1 | -27% | 7.3µM* | ? | -105* | ?
COc1ccc(OC)c(CNc2ncc(-c3ccc(Cl)cc3)n2C)c1 | . | 16µM* | . | . | 16µM*
CC(=O)N1CCC[C@@]2(CCN(c3ccccc3)C2)C1 | . | -6% | . | . | -21%
CCOC(=O)C1=CCC(c2cc3ccccc3[nH]2)NC1 (stereo not drawn) | -28% | ? | -16% | ? | ?
Brc1ccc(OCCCOc2cccc3cccnc23)cc1 | 2% | -1% | -3% | -1 | -23%
CCCCN(C(=O)c1cccc(S(=O)(=O)N2CCN(C)CC2)c1)c1c(N)n(CCC)c(=O)[nH]c1=O | 19% | 5% | 22% | 2 | 4%
SMILES | HT1080NT lethal | TDP1 cell CPT | HT1080 IDH1KD tx | IL-1B inflam inh | DT40 TDP1 no CPT
CC(=O)N1N=C(c2ccc(C)o2)CC1c1ccc(F)cc1 (stereo not drawn) | 17% | -15% | 17% | -2 | -18%
Cc1ccc(-c2cc(C(=O)NCc3ccccc3Cl)c3ccccc3n2)cc1C | . | 15µM* | . | . | ?
CC[C@@H](C)[C@@H]1CN([C@@H](CN2CCC[C@H]2CN2C(N)=NC[C@H]2C(C)C)C(C)C)C(=N)N1CCc1ccc(Cl)c(Cl)c1 | -1% | ? | -4% | -78* | 16µM*
COC(=O)[C@]12CCCCC=C1N(Cc1ccc(Cl)cc1Cl)C(=O)[C@H](CC(=O)N1CCCCC1)C2 | ? | ? | ? | -28 | 18µM*
CCOc1ccc(NC(=O)Cn2cc(C(=O)c3ccc(OCC)cc3)c(=O)c3cc4c(cc32)OCCO4)cc1 | . | 13µM* | . | . | 5.8µM*
Cc1ccc(NC(=O)Nc2cccc([N+](=O)[O-])c2)cc1F | 15µM* | ? | 12µM* | -95* | 16µM*
COc1ccc(C)cc1Nc1n[n+](C)c(-c2c3ccccc3cc3ccccc23)s1 | 10% | -20% | 1% | -11 | -7%
CCc1ccccc1NC(=O)C1CCCN(c2ncnc3onc(-c4ccc(F)cc4)c23)C1 (stereo not drawn) | 0% | ? | ? | -13 | ?
CC(O)[C@H]1CN=C(N)N1CC1CCCCC1 (stereo partly drawn) | 3% | ? | 0% | 28 | -21%
O=C(COC(=O)c1cccc(F)c1)Nc1ccc2c(c1)OCCO2 | 0% | -2% | 0% | -4 | -3%
O=S(=O)(c1ccc(OC(F)(F)F)cc1)N1CCC(c2nc3ccccc3s2)CC1 | . | 11% | . | . | 23%
C=CCn1c(=O)[nH]c2cc(C(=O)N3CC=C(c4ccccc4)CC3)ccc2c1=O | -2% | ? | -10% | -13 | 26µM*
CCOC(=O)COc1ccccc1/C=N/O | 11% | -7% | 15% | 0 | -13%
COc1ccc(C(=O)/C=C/c2ccc(O)cc2)c(O)c1CC=C(C)C | ? | 13µM* | 23µM* | -72* | ?
COC(=O)c1cc(C(=O)N2CCc3ccccc32)cc([N+](=O)[O-])c1 | -3% | -19% | -6% | 19 | -10%
Cc1ccc2cc3c(N)[nH]nc3nc2c1 | -4% | 10% | -6% | 0 | -1%
COc1cccc(-c2cnc3c(NC=O)cc(-c4ccc(N(C)C)cc4)cn23)c1 | ? | 15µM* | 18µM* | 19 | 8.2µM*
O=C(O)/C=C/c1ccc([N+](=O)[O-])o1 | 1% | -2% | -1% | -20 | -28%
